LAP4-GFP MLPCN: modulators of LAP4-GFP expression in yeast, primary screen, S. cerevisiae, multiplex flow cytometry, MLPCN library | GFP response vs DMSO, % at 10 µM | 0.34% of 320,000 active | 3 h; median GFP as percent of DMSO wells | AID 2023, 2009;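 active means GFP response vs DMSO above a set limit, about the screen mean plus 3 SD, cut at about 150% in these data; inconclusive means under 70 cell events counted for the yeast strain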
RPL19A-GFP yeast: RPL19A-GFP expression modulators in yeast, primary screen, cell-based, S. cerevisiae, multiplex flow cytometry, MLPCN | S. cerevisiae RPL19A-GFP strain, 3 h; active compounds read low | percent response vs DMSO, % at 10 µM | 0.3% of 330,000 active | AID 2025, 2009;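 active means percent response vs DMSO below 50%; inconclusive means fewer than 70 events counted for the yeast strain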;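 further: median channel GFP fluorescence of the barcoded RPL19A-GFP strain; ratio of sample median GFP to plate DMSO average so 100% = DMSO; lower means less RPL19A-GFP as with rapamycin TOR inhibition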
CIT2 TOR yeast: modulators of CIT2-GFP expression in yeast, primary screen, S. cerevisiae, GFP fusion, multiplex flow cytometry, MLPCN library; 0.065% of 320,000 active; GFP response vs DMSO, % at 10 µM; AID 2029, 2009; S. cerevisiae CIT2-GFP strain, 3 h; 100 means same as DMSO wells;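 active means GFP response relative to DMSO above a set limit, near the screen mean plus 3 SD, cut at about 150% in these data; inconclusive means Fewer than 70 cells measured for a yeast strain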;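 further: ratio of well median GFP fluorescence to mean of DMSO wells on the plate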
Efflux pump inh: inhibitors of Candida efflux pumps in yeast, primary screen, S. cerevisiae, Nile Red, multiplex; inhibition, % at 10 µM; 0.44% of 330,000 active; S. cerevisiae Candida pump triplex;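 active means plate passing quality check with inhibition over a set limit, or well fluorescence over plate mean plus 4 SD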;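 further: Nile Red retained in pooled yeast measured as flow cytometry median fluorescence; 0% = buffer negative control and 100% = Enniatin B positive control; higher means more Nile Red kept so more efflux inhibition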
AGP1-GFP MLPCN: modulators of AGP1-GFP expression in yeast TOR pathway, primary screen, cell-based, multiplex flow cytometry, S. cerevisiae, MLPCN library; 3 h; GFP as percent of DMSO wells; GFP response vs DMSO, % at 10 µM; 0.02% of 320,000 active; AID 2066, 2009;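 active means GFP response relative to DMSO above a set limit, near screen average plus 3 SD, cut at about 150% in these data; inconclusive means fewer than 70 cells counted for the yeast strain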;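 further: median GFP channel fluorescence of the gated AGP1 strain per well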
MEP2 TOR yeast: modulators of MEP2-GFP levels in yeast, primary screen, S. cerevisiae, multiplex flow cytometry, MLPCN library. GFP response vs DMSO, % at 10 µM. S. cerevisiae MEP2-GFP strain, 3 h; 100% = DMSO control level. AID 2016, 2009. 0.51% of 330,000 active;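 active means GFP response versus DMSO above a set limit, roughly screen mean plus 3 SD, cut at about 180% in these data; inconclusive means fewer than 70 cells counted for a yeast strain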;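 further: median GFP fluorescence of the barcode-gated MEP2-GFP cells per well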
Cmpd fluor yeast: flagged as fluorescent in efflux inhibitor counter-screen. shares compounds with Efflux pump inh. S. cerevisiae AD/pABC3, compound fluorescence, flow cytometry. fluorescence ratio to DMSO, % at 10 µM. 4% of 1,700 active. AID 588517;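 active means fluorescence ratio to DMSO above its plate's cutoff, the plate mean ratio plus 5 SD, cut at about 210% in these data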;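 further: unstained yeast with no Nile Red so the signal is compound autofluorescence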
CaMdr1 efflux inh: inhibitors of Candida albicans Mdr1 efflux, confirmation, flow cytometry, singleplex, Cherry Pick1 set. shares compounds with Efflux pump inh. 1% of 1,700 active. inhibition, % at 10 µM. S. cerevisiae AD/CaMDR1, Nile Red efflux; in the data active means inhibition above about 26%;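 further: 0% = DMSO vehicle and 100% = reference inhibitor; higher means more Nile Red retained so more efflux inhibition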
CaCdr2 efflux inh: inhibitors of Candida albicans Cdr2 efflux pump, confirmation, S. cerevisiae AD/CaCDR2, flow cytometry, cherry pick 1, singleplex. shares compounds with Efflux pump inh. Nile Red retention. Nile Red retention ratio vs DMSO, % at 10 µM. 4% of 1,700 active; in the data active means Nile Red retention ratio vs DMSO above about 190%;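 further: higher ratio means more blocking of Cdr2 efflux of the dye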
Cdr1 pump inh: inhibitors of Candida albicans Cdr1 efflux pump, confirmation, S. cerevisiae AD/CaCDR1, flow cytometry, cherry pick 1, singleplex | 1% of 1,700 active | Nile Red efflux | shares compounds with Efflux pump inh | inhibition, % at 10 µM | AID 588522, 2011;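 active means inhibition above the screen-wide mean plus twice its standard deviation, cut at about 32% in these data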
* hit, by the source's call. Only some compounds are listed: those with a hit (about 1.3% of all), similar ones and a draw of the others.

What do the screens show for `CCOC(=O)c1cc(S(=O)(=O)N2CCOCC2)cn1C`?
LAP4-GFP MLPCN: 104.8; RPL19A-GFP yeast: 102.2; CIT2 TOR yeast: 98.5; Efflux pump inh: -0.1; AGP1-GFP MLPCN: 106.4; MEP2 TOR yeast: 105.7

Results for CCCCn1c(N)c(N(CCOC)C(=O)CC(NC(=O)c2ccccc2)c2ccccc2)c(=O)[nH]c1=O (configuration not stated) ?
LAP4-GFP MLPCN: 104.2; RPL19A-GFP yeast: 92.9; CIT2 TOR yeast: 98.3; Efflux pump inh: -0.2; AGP1-GFP MLPCN: 98.2; MEP2 TOR yeast: 97.4

How did CC1CCCN(CCCNS(=O)(=O)c2ccc3c(c2)CCN3C(=O)C2CC2)C1 (configuration not stated) do in these assays?
LAP4-GFP MLPCN: 87.9; RPL19A-GFP yeast: 81.5; CIT2 TOR yeast: 69.8; Efflux pump inh: 1.4*; AGP1-GFP MLPCN: 15.9; MEP2 TOR yeast: 114.8; Cmpd fluor yeast: 115.3; CaMdr1 efflux inh: 0.3; CaCdr2 efflux inh: 110.2; Cdr1 pump inh: 0.2

Results for Fc1ccc(CN2CCN(c3ncnc4scc(-c5ccccc5)c34)CC2)cc1 ?
LAP4-GFP MLPCN: 88.7; RPL19A-GFP yeast: 105.3; CIT2 TOR yeast: 75.1; Efflux pump inh: 1.7*; AGP1-GFP MLPCN: 73.0; MEP2 TOR yeast: 106.9; Cmpd fluor yeast: 100.2; CaMdr1 efflux inh: -0.2; CaCdr2 efflux inh: 93.0; Cdr1 pump inh: 0.0

How did COC(=O)c1nn(-c2ccccc2)nc1-c1nn(-c2ccccc2)nc1C(=O)OC do in these assays?
LAP4-GFP MLPCN: 98.8; RPL19A-GFP yeast: 100.2; CIT2 TOR yeast: 95.4; Efflux pump inh: 0.4*; AGP1-GFP MLPCN: 98.8; MEP2 TOR yeast: 100.0; Cmpd fluor yeast: 101.4; CaMdr1 efflux inh: 0.0; CaCdr2 efflux inh: 97.7; Cdr1 pump inh: -0.1

What do the screens show for `CC1CC(=O)N(CC(=O)Nc2ccc3c(c2)OCCO3)c2ccccc2S1` (configuration not stated)?
LAP4-GFP MLPCN: 98.8; RPL19A-GFP yeast: 98.5; CIT2 TOR yeast: 102.6; Efflux pump inh: -0.1; AGP1-GFP MLPCN: 101.1; MEP2 TOR yeast: 106.3; Cmpd fluor yeast: 530.6*; CaMdr1 efflux inh: 5.3; CaCdr2 efflux inh: 109.4; Cdr1 pump inh: -0.2

Results for CCc1cc(=O)oc2cc(C)cc(OCC(=O)NC3CC3)c12 ?
LAP4-GFP MLPCN: 102.4; RPL19A-GFP yeast: 104.7; CIT2 TOR yeast: 114.9; Efflux pump inh: -0.4; AGP1-GFP MLPCN: 110.8; MEP2 TOR yeast: 114.5

What do the screens show for `CC(=O)c1cn(-c2ccc([N+](=O)[O-])cc2)c(=O)n(C)c1=O`?
LAP4-GFP MLPCN: 104.4; RPL19A-GFP yeast: 99.4; CIT2 TOR yeast: 102.6; Efflux pump inh: 0.0; AGP1-GFP MLPCN: 105.7; MEP2 TOR yeast: 95.8

How did COC(=O)c1ccc(CSc2nnc3c(n2)[nH]c2ccccc23)cc1 do in these assays?
LAP4-GFP MLPCN: 104.6; RPL19A-GFP yeast: 96.5; CIT2 TOR yeast: 90.5; Efflux pump inh: 0.5*; AGP1-GFP MLPCN: 102.3; MEP2 TOR yeast: 95.8; Cmpd fluor yeast: 124.0; CaMdr1 efflux inh: 0.5; CaCdr2 efflux inh: 148.0; Cdr1 pump inh: 0.5

How did CS(=O)(=O)c1ccc(Cl)c(NC(=O)c2cccc(Br)c2)c1 do in these assays?
LAP4-GFP MLPCN: 106.2; RPL19A-GFP yeast: 104.8; CIT2 TOR yeast: 101.2; Efflux pump inh: 5.8*; AGP1-GFP MLPCN: 102.9; MEP2 TOR yeast: 108.4; Cmpd fluor yeast: 99.7; CaMdr1 efflux inh: -0.1; CaCdr2 efflux inh: 90.1; Cdr1 pump inh: 0.0

What do the screens show for `CCC(=O)N1CCC2(CC1)Oc1ccc(Cl)cc1C(=O)C21CC(c2ccc(Cl)cc2)=NO1` (configuration not stated)?
LAP4-GFP MLPCN: 124.6; RPL19A-GFP yeast: 96.0; CIT2 TOR yeast: 82.1; Efflux pump inh: 0.2; AGP1-GFP MLPCN: 81.2; MEP2 TOR yeast: 90.5; Cmpd fluor yeast: 106.7; CaMdr1 efflux inh: 0.2; CaCdr2 efflux inh: 108.3; Cdr1 pump inh: 0.1

What do the screens show for `N#CC1=C(N)Oc2cc(O)c(Cl)cc2C1c1cccnc1` (configuration not stated)?
LAP4-GFP MLPCN: 103.0; RPL19A-GFP yeast: 102.1; CIT2 TOR yeast: 107.0; Efflux pump inh: -0.1; AGP1-GFP MLPCN: 103.1; MEP2 TOR yeast: 100.5

How did CC(NC(=O)/C=C/c1ccco1)c1nc2ccccc2n1Cc1c(Cl)cccc1Cl (configuration not stated) do in these assays?
LAP4-GFP MLPCN: 94.2; RPL19A-GFP yeast: 98.3; CIT2 TOR yeast: 105.4; Efflux pump inh: 11.4*; AGP1-GFP MLPCN: 98.5; MEP2 TOR yeast: 89.8; Cmpd fluor yeast: 98.6; CaMdr1 efflux inh: -0.3; CaCdr2 efflux inh: 95.1; Cdr1 pump inh: 0.1

What do the screens show for `CCn1c(CC(=O)Nc2ccccc2F)nnc1SCC(=O)Nc1nncs1`?
LAP4-GFP MLPCN: 78.5; RPL19A-GFP yeast: 55.2; CIT2 TOR yeast: inconclusive; Efflux pump inh: -0.4; AGP1-GFP MLPCN: 49.9; MEP2 TOR yeast: 164.1

Results for Cc1ccccc1C(=O)NNC(=S)NC(=O)COc1ccccc1 ?
LAP4-GFP MLPCN: 145.7; RPL19A-GFP yeast: 106.0; CIT2 TOR yeast: 89.8; Efflux pump inh: -0.1; AGP1-GFP MLPCN: 91.7; MEP2 TOR yeast: 101.8

How did S=C(NCc1ccccc1)N1CCc2ccccc2C1 do in these assays?
LAP4-GFP MLPCN: 114.5; RPL19A-GFP yeast: 94.4; CIT2 TOR yeast: 74.7; Efflux pump inh: 0.0; AGP1-GFP MLPCN: 87.4; MEP2 TOR yeast: 79.1; Cmpd fluor yeast: 93.3; CaMdr1 efflux inh: 0.0; CaCdr2 efflux inh: 100.1; Cdr1 pump inh: 0.2

What do the screens show for `CCn1ncc(Br)c1C(=O)Nc1sc2c(c1C(=O)OC)CCC2`?
LAP4-GFP MLPCN: 79.3; RPL19A-GFP yeast: 112.1; CIT2 TOR yeast: 80.2; Efflux pump inh: 0.4; AGP1-GFP MLPCN: 83.8; MEP2 TOR yeast: 96.7; Cmpd fluor yeast: 97.6; CaMdr1 efflux inh: -0.1; CaCdr2 efflux inh: 111.6; Cdr1 pump inh: -0.1

Results for COc1ccccc1N1CCN(C(=O)C(=O)c2cn(CC(=O)N3CCOCC3)c3ccccc23)CC1 ?
LAP4-GFP MLPCN: 100.7; RPL19A-GFP yeast: 101.5; CIT2 TOR yeast: 107.4; Efflux pump inh: 0.3; AGP1-GFP MLPCN: 102.2; MEP2 TOR yeast: 109.5
